Source: the supplement of paper PMC10127200
Counter-ions that a name gives are not always drawn.

Legend:
Experiment in all cases: Euclidean distance of Cell Painting phenotypic profile (signed KS, 77 features) to DMSO centroid (dimensionless distance); 5 or 10 uM (library dependent); higher = stronger phenotypic change vs DMSO (phenoactivity)
Settings in all cases: 48 h
[1] = test system: 786-O
How it was run: (§1)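 Five cancer lines and a healthy fibroblast line received library compounds at 10 or 5 uM (library-dependent, 0.1% DMSO final) for 48 h. Stained cells were imaged confocally at 20X (9 fields/well). Harmony extracted 77 features, each scored as a signed Kolmogorov-Smirnov statistic against same-plate vehicle wells. Profiles were plate-position corrected, correlation-weighted and replicate-averaged at the top dose. Phenoactivity is the Euclidean distance from each profile to the median vehicle profile.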

[2] = test system: A549
How it was run: as §1

[3] = test system: DU145
How it was run: as §1

[4] = test system: FB
How it was run: as §1

[5] = test system: HEPG2
How it was run: as §1

[6] = test system: OVCAR4
How it was run: as §1

SMILES | Euclidean distance [1] | Euclidean distance [2] | Euclidean distance [3] | Euclidean distance [4] | Euclidean distance [5] | Euclidean distance [6]
CN1C2CCCC1CC(NC(=O)c1nn(C)c3ccccc13)C2 (stereo not drawn) [Granisetron] | 1.06 | 0.852 | 0.646 | 1.23 | 1 | 2.06
CCN(CC)CCNC(=O)c1c(C)[nH]c(/C=C2\C(=O)Nc3ccc(F)cc32)c1C [Sunitinib] | 3.58 | 3.66 | 2.98 | 4.34 | 3.3 | 2.86
COC[C@H](NC(=O)c1cnc(C)s1)C(=O)N[C@@H](COC)C(=O)N[C@@H](Cc1ccccc1)C(=O)[C@@]1(C)CO1 [Oprozomib (ONX 0912)] | 5.53 | 4.48 | 5.47 | 4.12 | 4.53 | 4.85
CCCCNc1cc(C(=O)O)cc(S(N)(=O)=O)c1Oc1ccccc1 [Bumetanide] | 1.24 | 1.15 | 1.04 | 1.5 | 1.38 | 1.64
CCCN1CCCC[C@H]1C(=O)Nc1c(C)cccc1C [Ropivacaine HCl] | 0.76 | 0.477 | 0.895 | 0.646 | 0.469 | 1.39
Cn1cnc2c(F)c(Nc3ccc(Br)cc3Cl)c(C(=O)NOCCO)cc21 [Selumetinib (AZD6244)] | 2.23 | 2.67 | 2.91 | 2.95 | 1.72 | 2.19
O=C(c1ccc(F)cc1)N1CCC[C@H](c2nc(-c3ccc(F)cc3)no2)C1 | 1.35 | 0.726 | 0.856 | 1.17 | 0.656 | 0.832
COc1ccc(S(=O)(=O)Nc2cccnc2Nc2ccc(O)cc2)cc1 | 2.73 | 2.61 | 3.18 | 2.99 | 3.33 | 3.12
C#CCN[C@@H]1CCc2ccccc21 [Rasagiline Mesylate] | 1.19 | 0.608 | 0.782 | 0.686 | 1.01 | 1.18
CC(=O)O[C@H]1C(=O)[C@@]2(C)[C@H]([C@H](OC(=O)c3ccccc3)[C@]3(O)C[C@H](OC(=O)[C@H](O)[C@@H](NC(=O)c4ccccc4)c4ccccc4)C(C)=C1C3(C)C)[C@]1(OC(C)=O)CO[C@@H]1C[C@@H]2O [Paclitaxel] | 3.07 | 2.6 | 4.23 | 2.69 | 2.08 | 2.73
NC(=O)Nc1sc(-c2ccc(F)cc2)cc1C(N)=O | 1.85 | 1.8 | 2.12 | 3.25 | 0.991 | 1
NCCCC[C@@H]1NC(=O)[C@@H](Cc2ccccc2)NC(=O)[C@H](CC(=O)O)NC(=O)CNC(=O)[C@H](CCCN=C(N)N)NC1=O [Cyclo (-RGDfK)] | 2.63 | 1 | 2.08 | 0.709 | 3.57 | 2.1
Cc1c(F)cc(C(=O)NC2CC2)cc1-c1ccc(C(=O)NCC(C)(C)C)cn1 | 1.17 | 0.619 | 1.23 | 0.572 | 0.761 | 1.09
NCCS [Cysteamine HCl] | 0.86 | 0.424 | 0.624 | 1.02 | 0.897 | 1.07
C[C@]12C[C@H](O)[C@H]3[C@@H](CCC4=CC(=O)CC[C@@]43C)[C@@H]1CC[C@@H]2C(=O)CO [Corticosterone] | 1 | 1.47 | 1.47 | 1.15 | 0.619 | 1.04
CCCCCCCCCCCCCCCCn1cc[n+](Cc2ccccc2)c1C | 3.58 | 4.18 | 2.89 | 2.94 | 4.61 | 4.19
C[C@H]1C[C@@H]2[C@H]([C@@H](O)C[C@@]3(C)[C@H]2CC[C@]3(O)C(=O)CO)[C@@]2(C)C=CC(=O)C=C12 [Methylprednisolone] | 1.37 | 1.96 | 1.76 | 1.79 | 2.31 | 2.07
Cc1ccc([C@@H]2O[C@H](CO)[C@@H](O)[C@H](O)[C@H]2O)cc1Cc1ccc(-c2ccc(F)cc2)s1 [Canagliflozin hemihydrate] | 1.46 | 2.27 | 0.936 | 1.44 | 1.06 | 1.37
N=C(N)NCCC[C@H](N)C(=O)O [L-arginine] | 1.03 | 0.798 | 1.21 | 0.843 | 0.876 | 0.97
CN(N=O)C(=O)NC1C(O)OC(CO)C(O)C1O (stereo not drawn) [Streptozotocin (STZ)] | 1.35 | 0.706 | 0.768 | 1.26 | 0.501 | 1.16
Clc1ccc(CCCOCCCN2CCCCC2)cc1 [Pitolisant hydrochloride] | 0.716 | 0.836 | 0.816 | 0.98 | 0.955 | 0.758
COC(c1ccccc1)(c1ccccc1)[C@H](Oc1nc(C)cc(C)n1)C(=O)O [Ambrisentan] | 1.45 | 0.738 | 1.17 | 0.718 | 2.03 | 1.52
CC(C)(C)C(=O)Oc1ccc(S(=O)(=O)Nc2ccccc2C(=O)NCC(=O)O)cc1 [Sivelestat (ONO-5046)] | 0.847 | 0.693 | 0.861 | 1.16 | 0.614 | 0.797
Clc1ccc2c(c1)CCc1cccnc1C2=C1CCNCC1 [Desloratadine] | 1.38 | 0.811 | 1.51 | 1.83 | 2.17 | 1.88
COc1cc(OC2CCN(C)CC2)ccc1Nc1ncc2c(n1)n(C1CCCC1)c(=O)n2C | 1.53 | 2.28 | 1.39 | 2.84 | 1.78 | 1.83
O=C(Nc1ccc(Oc2ccc(Cl)cc2)c(Cl)c1)c1cc(I)cc(I)c1O [Rafoxanide] | 1.36 | 1.72 | 1.23 | 1.19 | 1.44 | 1.54
NS(=O)(=O)c1cc2c(cc1Cl)NC(C1CC3C=CC1C3)NS2(=O)=O (stereo not drawn) [Cyclothiazide] | 1.37 | 0.917 | 0.711 | 1.07 | 0.641 | 2.44
NCC[C@H](O)C(=O)N[C@@H]1C[C@H](N)[C@@H](O[C@H]2O[C@H](CN)[C@@H](O)[C@H](O)[C@H]2O)[C@H](O)[C@H]1O[C@H]1O[C@H](CO)[C@@H](O)[C@H](N)[C@H]1O [Amikacin hydrate] | 1.52 | 1.1 | 0.584 | 1.08 | 1.29 | 1.07
